This note sets out measurements from PubChem BioAssay (NCI).

Holding throughout (experiment): NCI-60 one-dose screen, 48 h (100 = growth as untreated, 0 = no growth, -100 = all killed)
Holding throughout (conditions): 10 µM unless noted

Test [1] relates to DU-145 prostate.
The subject of test [2] is K-562 leukemia.
In test [3] the test system is MALME-3M melanoma.
In test [4] the test system is MDA-MB-231 breast.
The test system of test [5] is RXF 393 renal.
The subject of test [6] is SF-268 CNS.
Test [7] relates to SF-295 CNS.
The subject of test [8] is SF-539 CNS.
The test system of test [9] is UACC-257 melanoma.
The subject of test [10] is M14 melanoma.
Test [11] has as its system HCT-15 colon.
Test [12] concerns HT29 colon.
Test [13] relates to SNB-75 CNS.
Test [14] concerns SNB-19 CNS.
For test [15], the system named is U251 CNS.
Test [16] concerns PC-3 prostate.
The test system of test [17] is SK-MEL-5 melanoma.
Test [18] concerns UACC-62 melanoma.
Test [19] relates to LOX IMVI melanoma.
Test [20] concerns SK-MEL-28 melanoma.

The panel holds about 83,000 compounds, 20% with a hit somewhere; the sample as a whole holds those more often.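 Growth was measured after 48 h exposure to one concentration of compound in 96-well plates. Values under 10 count as active.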 Values without a mark were called inactive. Active and inactive are the calls of the source.

On to `Cn1cc(-c2csc(-c3c[nH]c4ccc(Br)cc34)n2)c2ccnc(Cl)c21`, for which the growth is 42.9% in test [1]; 17.6% in test [2]; 112% in test [3]; 54.8% in test [4]; 51% in [5]; 86.7% in test [6]. Also, the growth is 62.1% in test [7]; 67.6% in [8]; 17.4% in test [9]; 43.2% in test [10]; -0.791% (active) in test [11]; 20.8% in [12]. Besides, the growth in [13] was 85.2%; in test [14], 81.7%; in test [15], 33.4%; in test [16], 50.2%; in test [17], 71.7%; in test [18], 68.8%. The growth is 26.2% in [19] and 71.7% in [20].

With `Cc1ccc2c(Cn3cc(CSc4nc5ccccc5o4)nn3)cc(=O)oc2c1`, the growth is 111% in test [1]; 98.4% in test [2]; 104% in test [3]; 106% in test [4]; 98.6% in test [5]; 103% in [6]. For the same compound, the growth is 110% in test [7]; 101% in test [8]; 104% in [9]; 114% in test [10]; 107% in test [11]; 108% in [12]. Also, the growth is 105% in [13]; 105% in test [14]; 113% in test [15]; 104% in test [16]; 98.8% in [17]; 104% in test [18]. Also, the results for the growth in test [19] and in [20] were 96.9% and 110%, respectively.

Turning to `NC(=O)c1c(NC(=O)c2ccc3ccccc3c2)sc2c1CCC(=O)C2`, the growth in test [1] was 94.4%; in test [2], 14.6%; in test [3] it was 91.1%; in [4] it was 67.5%; in test [5] it was 60.7%; in [6], 31.4%. The growth in [7] is 93.4%; in test [8], 25.4%; in test [9], 91.6%; in test [10], 37.4%; in test [11] it was 42.1%; in test [12], 55.2%. Also, the growth in test [13] is 40.3%; in test [14], 46.3%; in test [15] it was 22.9%; in [16], 16.6%; in [17], 99.7%; in test [18], 42%. The growth in test [19] was 37.5%; in test [20], 97.1%.

With `c1cnc2c(-c3nc4ccc5[nH]ncc5c4c4c3CCCC4)c[nH]c2c1`, the growth was 27.7% in [1]; 21% in test [2]; 63.8% in test [3]; 30.7% in test [4]; 42.7% in test [5]; 40.4% in [6]. Besides, the growth was 32.1% in test [7]; 42.9% in test [8]; 98.3% in test [9]; 59% in test [10]; 43.9% in test [11]; 14.9% in test [12]. For the same compound, the growth in [13] was 57.8%; in test [14], 29.8%; in [15] it was 29.8%; in [16], 27.5%; in [17], 56.4%; in [18], 45.8%. For the same compound, the growth in test [19] is 19.6%; in test [20], 88.8%.

As to `CCCCCCCCCc1ccc(OCCOCCOCCOCCOCCOCCOCCOCCOCCO)cc1`, the growth in test [1] is 31.5%; in test [2] it was 10.5%; in test [3] it was -10.2% (active); in test [4] it was -38.1% (active); in test [5] it was 29%; in test [6], 28.1%. Further, the growth in test [7] is 0.0887% (active); in [8], 29%; in test [9], -25.2% (active); in test [10], -11.3% (active); in test [11], 10.4%; in test [12], 15.2%. The growth was 36.6% in test [13]; 28.6% in test [14]; 16.4% in test [15]; 9.37% (active) in test [16]; -77.3% (active) in test [17]; 11.7% in test [18]. The figures for the growth in [19] and in [20] were 7.91% (active) and 34.4%, respectively.

With `COc1ccc(-c2noc(C(=O)O)c2-c2cc(OC)c(OC)c(OC)c2)cc1`, the growth is 36.1% in [1]; 12.6% in [2]; 52.8% in test [3]; 57.1% in [4]; 21.2% in test [5]; 40.5% in test [6]. Further, the growth in test [7] was 13.5%; in [8], 3.15% (active); in test [9], 45.4%; in [10], 11.7%; in [11], 30.4%; in [12], 4.82% (active). Also, the growth in test [13] is -3.43% (active); in [14] it was 31.6%; in test [15], 24.6%; in [16] it was 26.3%; in [17], 13%; in [18] it was 24.2%. Besides, the growth in test [19] is 35.2%; in test [20], 65.3%.

For the compound `COc1ccc(C(=O)C/C(=C\c2ccc(Cl)cc2)C(=O)NCc2ccccc2)cc1`, the growth is 103% in test [1]; 62.4% in test [2]; 79.8% in test [3]; 81.3% in test [4]; 91.6% in test [5]; 86.3% in test [6]. Moreover, the growth in test [7] was 101%; in [8], 94.4%; in test [9] it was 70.7%; in test [10], 94.8%; in test [11] it was 47%; in test [12], 82.1%. Also, the growth was 100% in test [13]; 85.5% in test [14]; 70.6% in [15]; 56.4% in [16]; 93.4% in test [17]; 67.3% in test [18]. For the same compound, the growth in test [19] is 77.9%; in [20], 91.2%.

As to `CCCCCCCCCCCCCCCCOCCCOP(=O)(O)C1CCCN(O)C1=O` (stereo not given), the growth in test [1] is 24.6%; in [2] it was 19.4%; in [3] it was 20.4%; in [4] it was 42.7%; in test [5], 7.41% (active); in [6] it was 5.39% (active). In addition, the growth in test [7] was 3.46% (active); in test [8], -4.5% (active); in test [9], 18.2%; in test [10] it was -3.96% (active); in test [11] it was 7.93% (active); in [12], 23.1%. Besides, the growth was 22.8% in test [13]; 22% in test [14]; 18.7% in test [15]; 13.5% in test [16]; -65.8% (active) in [17]; -13% (active) in test [18]. Besides, the results for the growth in test [19] and in [20] were 0.67% (active) and 38.3%, respectively.
